# Assay results: PubChem BioAssay AID492996 (Johns Hopkins Ion Channel Center, 2010)
# Measured potencies and affinities stand elsewhere. Activity calls are given as the source filed them.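 How the source made its calls: active means peak inhibition of the TRPC4 channel signal over 30% at some dose, with a fitted dose response curve; inactive means no inhibition or no dose response curve.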
# Target: Short transient receptor potential channel 4 (Mus musculus) (UniProt Q9QUQ5)
# Assay: TRPC4 inhibition under acetylcholine activation, SAR follow-up, cell-based, acetylcholine stimulus, HEK293 TRPC4, Fluo-4 (AID 492996)
# Settings: HEK293 TRPC4 cells, ACh-evoked Fluo-4 calcium flux; series mostly up to 20 µM
# Chain of Short transient receptor potential channel 4 (Mus musculus) (Q9QUQ5 whole entry, looked up): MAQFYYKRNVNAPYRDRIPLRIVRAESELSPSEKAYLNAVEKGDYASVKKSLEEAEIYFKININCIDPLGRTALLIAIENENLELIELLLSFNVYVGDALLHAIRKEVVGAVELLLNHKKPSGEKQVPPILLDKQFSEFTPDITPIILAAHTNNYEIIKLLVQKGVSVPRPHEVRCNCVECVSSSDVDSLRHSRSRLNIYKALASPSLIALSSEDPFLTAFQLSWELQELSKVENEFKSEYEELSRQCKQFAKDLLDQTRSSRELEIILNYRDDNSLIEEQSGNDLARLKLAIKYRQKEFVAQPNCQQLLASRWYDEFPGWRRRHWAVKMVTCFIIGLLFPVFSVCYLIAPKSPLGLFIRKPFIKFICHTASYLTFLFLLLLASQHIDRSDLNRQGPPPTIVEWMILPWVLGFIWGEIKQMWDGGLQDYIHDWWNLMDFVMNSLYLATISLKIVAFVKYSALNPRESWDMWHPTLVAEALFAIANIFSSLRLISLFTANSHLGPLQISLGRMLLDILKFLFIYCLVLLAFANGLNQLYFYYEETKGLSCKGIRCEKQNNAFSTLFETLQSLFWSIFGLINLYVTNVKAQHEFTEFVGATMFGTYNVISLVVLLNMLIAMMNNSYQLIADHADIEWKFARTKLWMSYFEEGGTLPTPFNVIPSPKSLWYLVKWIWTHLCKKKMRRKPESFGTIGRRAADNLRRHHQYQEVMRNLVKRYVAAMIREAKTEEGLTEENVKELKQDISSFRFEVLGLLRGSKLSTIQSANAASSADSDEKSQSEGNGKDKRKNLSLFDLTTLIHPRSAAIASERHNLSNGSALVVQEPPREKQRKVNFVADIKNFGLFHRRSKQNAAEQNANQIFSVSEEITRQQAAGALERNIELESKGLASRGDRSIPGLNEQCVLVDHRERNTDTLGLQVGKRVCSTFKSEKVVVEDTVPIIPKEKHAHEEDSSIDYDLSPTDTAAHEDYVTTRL
smiles,measurement,value
Cc1cc(N2CCNCC2)nc2ccccc12,outcome,inactive
